# Data taken from PubChem BioAssay.
# Activity calls are given as the source filed them. Unless noted, no rule for the calls is given here.
# Experiments:
# [1] = tested on: Wnt5a (protein binding on small-molecule microarray); test: Wnt5a binders on small-molecule microarray, primary screen, biophysical, 635/667 nm fluorescence (AID 1142); conditions: 635 nm fluorescence, higher = more signal;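 also: fluorescence read at 667 nm with signal to noise per printed feature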
# [2] = cell viability in Huh7 cells, primary screen, cytotoxicity control for HCV replication inhibitor project, CellTiter-Glo luminescence, basal, 48 h (AID 1143); conditions: Huh7 HCV replicon, higher = more signal, called active from +8 up or from −8 down;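 also: Huh7 hepatoma cells carrying a hepatitis C replication reporter with no stimulus; test concentration not given here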
# [3] = P. aeruginosa biofilm formation inhibitors, primary screen, PAO1 strain, BacTiter-Glo luminescence, LB-PBS (AID 1144); conditions: 12 h, higher = more signal
# [4] = CREB reporter modulators without forskolin, primary screen, cell-based, PC12, CRE-LacZ reporter, unstimulated (AID 1145); conditions: no forskolin, luminescence, 4.5 h, higher = more signal, called active from +8 up or from −8 down
# [5] = CREB reporter modulators under forskolin, primary screen, cell-based, PC12, CRE-LacZ reporter, forskolin-stimulated (AID 1146); conditions: luminescence, 4.5 h, higher = more signal, called active from +8 up or from −8 down;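 also: PC12 cells with 6xCRE LacZ reporter stimulated by forskolin 10 µM; beta-galactosidase reporter signal reflecting CREB driven transcription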
# [6] = biological target: Streptavidin (Streptomyces avidinii) (UniProt P22629); test: streptavidin binders on small-molecule microarray, primary screen, artefact control for SMM compound annotation, biophysical, 635/667 nm fluorescence (AID 1147); conditions: streptavidin binding, higher = more signal;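 also: signal reflects streptavidin binding to arrayed compounds as a control protein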
# [7] = small-molecule binders of probe aInhba, primary screen, biochemical, small-molecule microarray, 635/667 nm fluorescence (AID 1148); conditions: higher = more signal;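 also: score merges 667nm spot fluorescence with signal-to-noise for antibody binding to printed compounds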
# Torsin-1A (Homo sapiens) [8] = biological target: Torsin-1A (Homo sapiens) (UniProt O14656); test: torsin A binders from cell lysate, primary screen, small-molecule microarray, wild-type, 635/667 nm (AID 1149); conditions: COS7 hTOR1A-WT lysate, 635 nm fluorescence, higher = more signal
# Torsin-1A (Homo sapiens) [9] = biological target: Torsin-1A (Homo sapiens) (UniProt O14656); test: small-molecule binders of mutant TOR1A in lysate, primary screen, cell lysate, small-molecule microarray, COS7 lysate, 635/667 nm fluorescence (AID 1150); conditions: COS7 hTOR1A mutant lysate, 635 nm fluorescence, higher = more signal;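 also: score pools 667 nm emission and signal to noise measuring lysate protein binding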
# [10] = tested on: Sonic hedgehog protein (Shh); test: small-molecule binders of Shh protein, primary screen, biochemical, small-molecule microarray, 635/667 nm fluorescence (AID 1151); conditions: small-molecule microarray binding, 635 nm fluorescence; higher = more signal;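 also: Shh protein binding to compounds spotted on small-molecule microarray slides; score combines spot fluorescence intensity with signal-to-noise across triplicate slides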
# [11] = E. coli DRC41 culture turbidity changes, primary screen, E. coli filamentation inducer project, strain DRC41, OD650, 48 h (AID 1152);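 also: E. coli MC1000 strain DRC41 lacking acrAB efflux pump and sulA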; conditions: E. coli DRC41 (acrAB sulA), higher = more signal, called active from +8 up or from −8 down
# [12] = small-molecule binders of probe aLefty1, primary screen, biochemical, small-molecule microarray, 635/667 nm fluorescence (AID 1153); conditions: higher = more signal;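 also: score merges spot fluorescence with signal-to-noise ratio from the scanned slide images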
# [13] = PSAC antagonists in infected red cells, primary screen, cell-based, P. falciparum Indochina, OD700, 1 h (AID 1154); conditions: P. falciparum Indochina infected RBC osmotic lysis, higher = more signal, called active from +8 up or from −8 down
# [14] = PSAC antagonists in infected red cells, primary screen, cell-based, P. falciparum Indochina, OD700, 2 h (AID 1155);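 also: lysis reports solute entry through the parasite surface anion channel PSAC; channel blockers reduce lysis of infected cells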; conditions: P. falciparum Indochina infected erythrocytes, osmotic lysis OD700; higher = more signal, called active from +8 up or from −8 down
# [15] = osmotic lysis modulators in infected erythrocytes, primary screen, PSAC antagonist project, cell-based, P. falciparum Indochina, OD700, 3 h (AID 1156); conditions: higher = more signal, called active from +8 up or from −8 down
# [16] = PSAC antagonists in infected red cells, primary screen, cell-based, P. falciparum Indochina, OD700, 18 h (AID 1157); conditions: P. falciparum Indochina infected erythrocytes, osmotic lysis OD700, 18 h; higher = more signal, called active from +8 up or from −8 down
# [17] = modulators of S6 phosphorylation in cells, primary screen, cell-based, A549, cytoblot, luminescence, serum-stimulated (AID 1158); conditions: A549 phospho-S6 cytoblot, 5 h, higher = more signal;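 also: serum-stimulated A549 lung adenocarcinoma cells; signal is phosphorylated S6 detected by cytoblot immunostaining with HRP secondary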
# [18] = biological target: NADPH oxidase 2 (Homo sapiens) (UniProt P04839); test: NOX2-dependent H2O2 signal modulators, primary screen, NOX inhibitor project, cell-based, HEK293-NOX2, PMA-stimulated, Amplex Red fluorescence (AID 1159); conditions: 45 min, higher = more signal, called active from +8 up or from −8 down; also: test concentration not given here
# [19] = biological target: NADPH oxidase 4 (Homo sapiens) (UniProt Q9NPH5); test: NOX4-dependent H2O2 signal modulators, primary screen, NOX inhibitor project, cell-based, HEK293-NOX4, tetracycline-induced, Amplex Red fluorescence (AID 1160); conditions: 45 min, higher = more signal, called active from +8 up or from −8 down
# [20] = biological target: NADPH oxidase 5 (Homo sapiens) (UniProt Q96PH1); test: NOX5-dependent H2O2 signal modulators, primary screen, NOX inhibitor project, cell-based, HEK293-NOX5, Amplex Red fluorescence (AID 1161); conditions: HEK293-NOX5, ionomycin, 45 min, higher = more signal
# NADPH oxidase 5 (Homo sapiens), sequence (Q96PH1 whole entry, looked up): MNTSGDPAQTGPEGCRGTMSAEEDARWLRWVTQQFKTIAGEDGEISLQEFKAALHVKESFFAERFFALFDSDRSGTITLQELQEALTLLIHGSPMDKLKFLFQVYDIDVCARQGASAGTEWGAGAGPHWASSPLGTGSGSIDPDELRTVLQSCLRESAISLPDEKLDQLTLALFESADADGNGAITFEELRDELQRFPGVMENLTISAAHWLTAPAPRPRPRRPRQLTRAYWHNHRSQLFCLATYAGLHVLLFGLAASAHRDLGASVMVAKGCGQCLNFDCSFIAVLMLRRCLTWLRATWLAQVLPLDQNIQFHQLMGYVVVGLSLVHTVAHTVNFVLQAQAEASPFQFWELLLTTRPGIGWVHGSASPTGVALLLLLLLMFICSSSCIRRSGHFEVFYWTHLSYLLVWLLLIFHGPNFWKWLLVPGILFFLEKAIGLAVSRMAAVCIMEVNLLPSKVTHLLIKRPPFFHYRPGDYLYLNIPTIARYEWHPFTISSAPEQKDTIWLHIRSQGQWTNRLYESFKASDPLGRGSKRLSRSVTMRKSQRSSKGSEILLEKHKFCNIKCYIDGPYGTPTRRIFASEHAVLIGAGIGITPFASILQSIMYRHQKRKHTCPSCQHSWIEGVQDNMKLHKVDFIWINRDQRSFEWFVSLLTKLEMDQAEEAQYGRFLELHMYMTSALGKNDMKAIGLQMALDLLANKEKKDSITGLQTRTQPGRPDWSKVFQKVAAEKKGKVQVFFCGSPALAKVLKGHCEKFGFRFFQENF
# NADPH oxidase 2 (Homo sapiens), sequence (P04839 whole entry, looked up): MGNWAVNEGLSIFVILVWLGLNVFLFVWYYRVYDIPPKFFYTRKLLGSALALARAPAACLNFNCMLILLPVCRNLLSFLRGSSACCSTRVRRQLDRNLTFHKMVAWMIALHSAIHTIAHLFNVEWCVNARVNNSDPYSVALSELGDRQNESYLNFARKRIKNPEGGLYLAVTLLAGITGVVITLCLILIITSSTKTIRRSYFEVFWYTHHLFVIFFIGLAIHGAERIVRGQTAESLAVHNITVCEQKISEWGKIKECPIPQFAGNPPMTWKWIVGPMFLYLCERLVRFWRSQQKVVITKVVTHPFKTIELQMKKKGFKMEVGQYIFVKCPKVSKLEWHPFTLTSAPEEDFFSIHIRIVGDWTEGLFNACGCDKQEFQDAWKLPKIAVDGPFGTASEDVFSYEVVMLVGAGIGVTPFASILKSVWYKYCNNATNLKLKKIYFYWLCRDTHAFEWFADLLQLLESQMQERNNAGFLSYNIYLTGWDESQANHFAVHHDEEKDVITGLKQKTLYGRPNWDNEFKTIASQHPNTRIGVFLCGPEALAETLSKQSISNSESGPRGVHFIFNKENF
# Torsin-1A (Homo sapiens), sequence (O14656 whole entry, looked up): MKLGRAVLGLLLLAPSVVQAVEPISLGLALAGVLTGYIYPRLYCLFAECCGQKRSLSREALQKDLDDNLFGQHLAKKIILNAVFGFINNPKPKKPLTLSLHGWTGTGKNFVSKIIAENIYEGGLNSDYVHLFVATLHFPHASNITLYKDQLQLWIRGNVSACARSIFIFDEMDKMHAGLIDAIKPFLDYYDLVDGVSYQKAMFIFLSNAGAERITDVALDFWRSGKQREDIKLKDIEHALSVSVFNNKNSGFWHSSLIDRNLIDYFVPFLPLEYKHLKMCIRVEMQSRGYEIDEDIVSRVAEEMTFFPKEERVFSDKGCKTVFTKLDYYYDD
# Streptavidin (Streptomyces avidinii), sequence (P22629 whole entry, looked up): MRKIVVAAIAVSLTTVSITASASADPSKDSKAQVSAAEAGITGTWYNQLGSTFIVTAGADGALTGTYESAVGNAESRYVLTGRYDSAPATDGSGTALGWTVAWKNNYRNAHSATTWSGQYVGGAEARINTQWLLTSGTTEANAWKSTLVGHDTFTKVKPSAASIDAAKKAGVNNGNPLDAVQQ
# NADPH oxidase 4 (Homo sapiens), sequence (Q9NPH5 whole entry, looked up): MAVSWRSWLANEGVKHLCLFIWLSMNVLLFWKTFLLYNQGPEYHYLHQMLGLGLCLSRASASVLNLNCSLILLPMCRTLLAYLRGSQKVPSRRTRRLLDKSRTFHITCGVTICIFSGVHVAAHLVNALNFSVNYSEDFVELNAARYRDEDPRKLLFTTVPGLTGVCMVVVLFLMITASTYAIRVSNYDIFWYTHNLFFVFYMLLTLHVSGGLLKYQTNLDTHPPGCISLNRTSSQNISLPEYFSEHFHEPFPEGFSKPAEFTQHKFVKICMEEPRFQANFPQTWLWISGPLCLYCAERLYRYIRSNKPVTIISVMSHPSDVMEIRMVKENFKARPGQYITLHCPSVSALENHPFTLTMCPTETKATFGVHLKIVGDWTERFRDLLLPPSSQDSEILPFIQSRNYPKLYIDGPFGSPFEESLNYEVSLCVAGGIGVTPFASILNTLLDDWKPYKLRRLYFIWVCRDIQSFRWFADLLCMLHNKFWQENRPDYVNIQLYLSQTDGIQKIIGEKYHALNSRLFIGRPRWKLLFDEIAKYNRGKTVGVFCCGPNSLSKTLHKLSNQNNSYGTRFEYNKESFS
Structure (SMILES),composite z-score [1],z-score [2],z-score [3],z-score [4],z-score [5],composite z-score [6],composite z-score [7],composite z-score (Torsin-1A (Homo sapiens) [8]),composite z-score (Torsin-1A (Homo sapiens) [9]),composite z-score [10],z-score [11],composite z-score [12],z-score [13],z-score [14],z-score [15],z-score [16],z-score [17],z-score [18],z-score [19],z-score [20]
C=CC[C@@]1(C(N)=O)N=C(c2ccc(OCCCO)cc2)O[C@@H]1c1ccccc1CN=[N+]=[N-],0.186,-3.34 (inactive),-0.58 (inactive),1.8 (inactive),-1.35 (inactive),0.456,0.233,0.183,0.0254,-0.776,0.0347 (inactive),0.571,21.5 (active),4.04 (inactive),2 (inactive),-0.413 (inactive),2.43,-0.934 (inactive),0.313 (inactive),-0.802
C=C(COC)/C(=C/C[C@@H](OC(C)=O)c1ccc(OCCO)cc1)c1cc(C(=O)OC)ccc1OC,0.969,-0.21 (inactive),-0.201 (inactive),1.82 (inactive),1.96 (inactive),-0.0154,0.0154,0.518,0.672,1.57,0.0977 (inactive),0.139,11.2 (active),1.87 (inactive),0.681 (inactive),0.601 (inactive),-0.0505,-0.0514 (inactive),-0.355 (inactive),-1.57
O=C1C2C=CC(C(O)C3CCCCC3)N(Nc3ccc([N+](=O)[O-])cc3)C2C(=O)N1c1ccccc1 (stereo not given),-0.457,-0.415 (inactive),-0.998 (inactive),0.537 (inactive),1.13 (inactive),0.48,-0.213,-0.465,-0.199,-1.09,-1.13 (inactive),0.455,21.3 (active),4.73 (inactive),4.92 (inactive),1.42 (inactive),-0.185,-1.03 (inactive),-3.38 (inactive),-4.06
COc1cc2c(cc1O)C(C1CC1)N(Cc1cc3c(cc1Br)OCO3)CC2 (stereo not given),-0.481,-5.73 (inactive),-0.109 (inactive),0.245 (inactive),4.34 (inactive),-0.735,-0.179,-0.151,-0.416,-1.09,-1.46 (inactive),-0.263,9.09 (active),1.17 (inactive),0.838 (inactive),0.72 (inactive),-0.074,-6.19 (inactive),-3.97 (inactive),-4.81
C=CC[C@@]1(C(=O)N(C)C)N=C(c2ccc(OCCCO)cc2)O[C@@H]1c1ccccc1N=[N+]=[N-],0.554,-2.25 (inactive),0.557 (inactive),0.227 (inactive),-0.825 (inactive),1.28,0.274,0.722,1.03,0.264,0.722 (inactive),0.57,33 (active),28.9 (active),3.29 (inactive),8.39 (active),-0.195,-1.12 (inactive),0.475 (inactive),0.446
O=C1[C@H]2C=C(Br)[C@H](C[C@@H]2c2ccccc2)[C@@]12CO2,0.127,-0.856 (inactive),0.552 (inactive),1.58 (inactive),4.2 (inactive),0.105,0.0528,0.175,0.273,0.982,-1.47 (inactive),0.0041,1.22 (inactive),0.497 (inactive),0.637 (inactive),0.279 (inactive),-0.327,0.242 (inactive),0.141 (inactive),-0.855
C=CCNC(=O)[C@H]1[C@@H]2C(=O)O[C@@H](c3ccccc3)[C@@H](c3ccccc3)N2[C@@H](c2ccccc2OCCO)[C@]12C(=O)Nc1ccc(C#CC3=CCCCC3)cc12,0.291,-6.47 (inactive),1.64 (inactive),0.484 (inactive),1.05 (inactive),0.0808,0.0074,1.23,1.14,1.61,0.748 (inactive),0.0919,3.01 (inactive),2.25 (inactive),0.407 (inactive),1.71 (inactive),0.142,1.38 (inactive),0.676 (inactive),1.75
COC(=O)[C@@]1(Cc2ccccc2)[C@H]2c3cc(C(=O)N(C)C)n(CCSCCO)c3C[C@H]2CN1C(=O)c1ccccc1,0.197,-0.432 (inactive),0.33 (inactive),0.397 (inactive),0.695 (inactive),0.357,-0.0589,-0.0487,0.796,-0.931,-1.8 (inactive),0.138,1.02 (inactive),0.187 (inactive),0.189 (inactive),0.496 (inactive),-0.199,0.594 (inactive),0.597 (inactive),-0.72
